From ChEMBL document CHEMBL1961873, “Compounds: GSK PKIS; Assays: Nanosyn kinase panel” (2012)

Key:
[1] = biological target: RAC-alpha serine/threonine-protein kinase (Homo sapiens) (UniProt P31749); details: at 0.1 µM
[2] = biological target: RAC-alpha serine/threonine-protein kinase (Homo sapiens) (UniProt P31749); details: at 1 µM
[3] = biological target: RAC-beta serine/threonine-protein kinase (Homo sapiens) (UniProt P31751); details: at 0.1 µM
[4] = biological target: RAC-beta serine/threonine-protein kinase (Homo sapiens) (UniProt P31751); details: at 1 µM
[5] = biological target: RAC-gamma serine/threonine-protein kinase (Homo sapiens) (UniProt Q9Y243); details: at 0.1 µM
Sequence of RAC-gamma serine/threonine-protein kinase (Homo sapiens) (Q9Y243 whole entry): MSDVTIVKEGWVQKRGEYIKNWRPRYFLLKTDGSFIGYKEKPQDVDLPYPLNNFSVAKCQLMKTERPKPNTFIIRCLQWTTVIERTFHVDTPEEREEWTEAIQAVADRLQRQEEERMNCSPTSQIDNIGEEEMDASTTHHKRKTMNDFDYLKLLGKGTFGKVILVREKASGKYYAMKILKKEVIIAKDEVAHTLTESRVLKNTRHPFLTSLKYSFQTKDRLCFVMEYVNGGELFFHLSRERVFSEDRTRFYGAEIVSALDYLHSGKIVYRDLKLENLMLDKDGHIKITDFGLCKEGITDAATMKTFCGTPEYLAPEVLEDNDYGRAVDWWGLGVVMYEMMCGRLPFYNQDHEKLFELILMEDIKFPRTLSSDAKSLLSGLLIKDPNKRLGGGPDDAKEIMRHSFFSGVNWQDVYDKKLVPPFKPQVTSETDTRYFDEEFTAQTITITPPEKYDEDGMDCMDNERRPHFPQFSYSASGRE

[6] = biological target: RAC-gamma serine/threonine-protein kinase (Homo sapiens) (UniProt Q9Y243); details: at 1 µM
[7] = biological target: G protein-coupled receptor kinase 6 (Homo sapiens) (UniProt P43250); details: at 0.1 µM
[8] = biological target: G protein-coupled receptor kinase 6 (Homo sapiens) (UniProt P43250); details: at 1 µM
[9] = biological target: T1, Rhodopsin kinase GRK7 (Homo sapiens) (UniProt Q8WTQ7); details: at 0.1 µM
T1 sequence (whole entry): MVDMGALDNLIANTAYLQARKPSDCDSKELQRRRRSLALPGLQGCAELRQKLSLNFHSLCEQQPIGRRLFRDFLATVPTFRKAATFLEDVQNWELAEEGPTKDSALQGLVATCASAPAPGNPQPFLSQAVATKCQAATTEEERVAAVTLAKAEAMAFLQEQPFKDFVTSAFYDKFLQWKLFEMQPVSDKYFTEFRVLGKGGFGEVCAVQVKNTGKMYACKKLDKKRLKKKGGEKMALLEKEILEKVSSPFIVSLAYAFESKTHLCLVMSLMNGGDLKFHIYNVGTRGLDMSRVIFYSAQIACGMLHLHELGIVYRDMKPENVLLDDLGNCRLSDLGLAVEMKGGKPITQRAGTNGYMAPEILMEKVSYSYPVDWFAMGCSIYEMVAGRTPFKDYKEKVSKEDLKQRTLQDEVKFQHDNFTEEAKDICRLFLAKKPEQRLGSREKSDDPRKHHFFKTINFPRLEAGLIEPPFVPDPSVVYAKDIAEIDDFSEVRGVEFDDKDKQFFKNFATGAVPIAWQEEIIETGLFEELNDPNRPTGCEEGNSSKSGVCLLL

[10] = biological target: T1, Rhodopsin kinase GRK7 (Homo sapiens); details: at 1 µM
[11] = biological target: Serine/threonine-protein kinase MRCK alpha (Homo sapiens) (UniProt Q5VT25); details: at 0.1 µM
Sequence of Serine/threonine-protein kinase MRCK alpha (Homo sapiens) (Q5VT25 whole entry): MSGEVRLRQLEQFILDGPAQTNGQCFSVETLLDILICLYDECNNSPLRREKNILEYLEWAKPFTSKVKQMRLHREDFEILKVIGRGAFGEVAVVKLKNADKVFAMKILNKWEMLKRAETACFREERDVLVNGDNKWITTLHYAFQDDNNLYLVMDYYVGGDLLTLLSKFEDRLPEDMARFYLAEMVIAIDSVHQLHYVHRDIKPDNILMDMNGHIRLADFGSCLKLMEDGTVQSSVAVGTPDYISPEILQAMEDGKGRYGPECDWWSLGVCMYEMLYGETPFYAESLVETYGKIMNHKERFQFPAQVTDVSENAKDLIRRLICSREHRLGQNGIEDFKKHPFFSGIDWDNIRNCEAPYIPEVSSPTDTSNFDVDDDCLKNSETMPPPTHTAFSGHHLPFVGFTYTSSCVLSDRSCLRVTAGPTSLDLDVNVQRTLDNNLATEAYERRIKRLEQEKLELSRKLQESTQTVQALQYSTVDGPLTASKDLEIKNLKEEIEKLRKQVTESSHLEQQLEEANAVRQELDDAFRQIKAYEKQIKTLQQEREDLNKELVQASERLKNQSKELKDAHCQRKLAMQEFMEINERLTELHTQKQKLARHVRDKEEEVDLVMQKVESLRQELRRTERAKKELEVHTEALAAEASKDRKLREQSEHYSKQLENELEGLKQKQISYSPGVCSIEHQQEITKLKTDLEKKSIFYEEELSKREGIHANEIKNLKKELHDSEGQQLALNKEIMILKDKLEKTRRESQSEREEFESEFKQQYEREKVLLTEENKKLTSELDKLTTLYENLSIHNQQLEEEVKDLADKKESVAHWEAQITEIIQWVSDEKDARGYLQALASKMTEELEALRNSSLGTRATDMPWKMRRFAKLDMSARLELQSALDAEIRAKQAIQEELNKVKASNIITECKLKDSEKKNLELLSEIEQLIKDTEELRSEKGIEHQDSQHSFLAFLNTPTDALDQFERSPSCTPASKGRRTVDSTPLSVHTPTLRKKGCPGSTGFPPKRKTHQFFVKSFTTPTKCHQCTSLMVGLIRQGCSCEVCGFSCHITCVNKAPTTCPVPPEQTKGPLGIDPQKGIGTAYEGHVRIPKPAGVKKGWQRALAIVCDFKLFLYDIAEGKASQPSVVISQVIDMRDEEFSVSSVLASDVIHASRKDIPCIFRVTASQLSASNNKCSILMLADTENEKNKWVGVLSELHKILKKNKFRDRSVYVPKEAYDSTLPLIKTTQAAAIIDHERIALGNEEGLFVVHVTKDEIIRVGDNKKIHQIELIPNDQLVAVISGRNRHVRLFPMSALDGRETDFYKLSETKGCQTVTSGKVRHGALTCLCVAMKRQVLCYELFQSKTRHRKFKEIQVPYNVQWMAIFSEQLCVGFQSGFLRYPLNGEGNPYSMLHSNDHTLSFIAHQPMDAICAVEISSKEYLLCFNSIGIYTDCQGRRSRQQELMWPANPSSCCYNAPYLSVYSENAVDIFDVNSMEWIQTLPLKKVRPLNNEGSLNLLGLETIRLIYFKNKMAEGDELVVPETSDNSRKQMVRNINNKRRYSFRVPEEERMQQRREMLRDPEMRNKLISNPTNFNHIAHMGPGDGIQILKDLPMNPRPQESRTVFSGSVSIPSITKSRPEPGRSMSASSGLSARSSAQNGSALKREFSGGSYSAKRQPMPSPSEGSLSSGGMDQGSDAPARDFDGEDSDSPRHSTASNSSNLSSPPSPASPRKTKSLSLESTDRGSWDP

[12] = biological target: Serine/threonine-protein kinase MRCK alpha (Homo sapiens) (UniProt Q5VT25); details: at 1 µM
[13] = biological target: Serine/threonine-protein kinase MRCK beta (Homo sapiens) (UniProt Q9Y5S2); details: at 0.1 µM
[14] = biological target: Serine/threonine-protein kinase MRCK beta (Homo sapiens) (UniProt Q9Y5S2); details: at 1 µM
[15] = biological target: Ribosomal protein S6 kinase alpha-5 (Homo sapiens) (UniProt O75582); details: at 0.1 µM
Sequence of Ribosomal protein S6 kinase alpha-5 (Homo sapiens) (O75582 whole entry, looked up): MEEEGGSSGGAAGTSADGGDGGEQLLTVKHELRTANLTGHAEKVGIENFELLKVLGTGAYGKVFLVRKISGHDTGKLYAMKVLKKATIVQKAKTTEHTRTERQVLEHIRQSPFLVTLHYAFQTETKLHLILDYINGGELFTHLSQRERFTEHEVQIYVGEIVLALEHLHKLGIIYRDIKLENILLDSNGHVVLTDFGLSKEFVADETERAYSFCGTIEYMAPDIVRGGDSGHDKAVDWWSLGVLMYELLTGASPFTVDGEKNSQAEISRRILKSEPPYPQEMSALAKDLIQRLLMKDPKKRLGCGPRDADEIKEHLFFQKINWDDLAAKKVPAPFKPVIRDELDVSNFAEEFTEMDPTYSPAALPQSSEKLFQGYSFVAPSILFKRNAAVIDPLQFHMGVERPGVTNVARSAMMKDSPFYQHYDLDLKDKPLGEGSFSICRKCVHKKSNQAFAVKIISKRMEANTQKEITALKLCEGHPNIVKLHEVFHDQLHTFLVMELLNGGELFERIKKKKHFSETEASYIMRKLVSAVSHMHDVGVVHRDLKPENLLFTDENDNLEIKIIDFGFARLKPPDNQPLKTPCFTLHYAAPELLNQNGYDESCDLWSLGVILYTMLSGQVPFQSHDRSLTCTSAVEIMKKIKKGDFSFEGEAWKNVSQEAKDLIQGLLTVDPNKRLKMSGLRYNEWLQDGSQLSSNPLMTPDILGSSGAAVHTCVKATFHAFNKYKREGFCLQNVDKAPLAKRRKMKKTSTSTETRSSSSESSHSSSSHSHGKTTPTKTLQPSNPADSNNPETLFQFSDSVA

[16] = biological target: Ribosomal protein S6 kinase alpha-5 (Homo sapiens) (UniProt O75582); details: at 1 µM
[17] = biological target: Ribosomal protein S6 kinase alpha-4 (Homo sapiens) (UniProt O75676); details: at 0.1 µM
Sequence of Ribosomal protein S6 kinase alpha-4 (Homo sapiens) (O75676 whole entry, looked up): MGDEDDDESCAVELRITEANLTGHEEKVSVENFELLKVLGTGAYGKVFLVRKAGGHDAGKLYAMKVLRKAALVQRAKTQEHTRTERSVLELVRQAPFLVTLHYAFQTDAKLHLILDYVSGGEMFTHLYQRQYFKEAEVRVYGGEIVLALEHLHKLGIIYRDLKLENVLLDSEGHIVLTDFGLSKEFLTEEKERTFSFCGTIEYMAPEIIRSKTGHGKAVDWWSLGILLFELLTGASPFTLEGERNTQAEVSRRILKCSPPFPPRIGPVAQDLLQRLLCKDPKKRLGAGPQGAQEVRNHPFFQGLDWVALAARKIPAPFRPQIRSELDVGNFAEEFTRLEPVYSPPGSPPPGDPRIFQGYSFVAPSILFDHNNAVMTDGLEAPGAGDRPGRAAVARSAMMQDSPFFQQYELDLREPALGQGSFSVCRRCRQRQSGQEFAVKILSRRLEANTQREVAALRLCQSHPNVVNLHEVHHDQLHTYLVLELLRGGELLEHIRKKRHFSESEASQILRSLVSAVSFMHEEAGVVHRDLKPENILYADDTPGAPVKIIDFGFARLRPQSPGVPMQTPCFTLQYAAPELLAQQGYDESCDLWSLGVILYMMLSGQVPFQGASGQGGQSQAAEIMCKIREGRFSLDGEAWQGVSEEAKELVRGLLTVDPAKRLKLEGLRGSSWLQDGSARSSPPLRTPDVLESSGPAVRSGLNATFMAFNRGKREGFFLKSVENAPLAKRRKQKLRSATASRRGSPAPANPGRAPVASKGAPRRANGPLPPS

[18] = biological target: Ribosomal protein S6 kinase alpha-4 (Homo sapiens) (UniProt O75676); details: at 1 µM
[19] = biological target: Ribosomal protein S6 kinase beta-1 (Homo sapiens) (UniProt P23443); details: at 0.1 µM
Sequence of Ribosomal protein S6 kinase beta-1 (Homo sapiens) (P23443 whole entry, looked up): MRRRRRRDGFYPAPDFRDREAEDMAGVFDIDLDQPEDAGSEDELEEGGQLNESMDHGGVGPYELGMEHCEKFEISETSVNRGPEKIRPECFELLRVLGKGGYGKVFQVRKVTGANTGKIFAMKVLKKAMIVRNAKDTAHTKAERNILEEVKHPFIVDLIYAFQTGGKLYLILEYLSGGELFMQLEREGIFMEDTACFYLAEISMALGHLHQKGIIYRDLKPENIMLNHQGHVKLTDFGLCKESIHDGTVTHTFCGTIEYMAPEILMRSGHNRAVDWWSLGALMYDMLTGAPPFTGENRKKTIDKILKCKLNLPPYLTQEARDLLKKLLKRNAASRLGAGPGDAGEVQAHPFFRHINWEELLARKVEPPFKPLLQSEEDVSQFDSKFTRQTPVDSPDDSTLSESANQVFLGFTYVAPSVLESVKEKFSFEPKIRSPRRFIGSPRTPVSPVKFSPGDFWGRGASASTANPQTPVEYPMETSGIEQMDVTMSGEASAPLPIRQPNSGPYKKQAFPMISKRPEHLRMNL

[20] = biological target: Ribosomal protein S6 kinase beta-1 (Homo sapiens) (UniProt P23443); details: at 1 µM

Sequence of RAC-beta serine/threonine-protein kinase (Homo sapiens) (P31751 whole entry): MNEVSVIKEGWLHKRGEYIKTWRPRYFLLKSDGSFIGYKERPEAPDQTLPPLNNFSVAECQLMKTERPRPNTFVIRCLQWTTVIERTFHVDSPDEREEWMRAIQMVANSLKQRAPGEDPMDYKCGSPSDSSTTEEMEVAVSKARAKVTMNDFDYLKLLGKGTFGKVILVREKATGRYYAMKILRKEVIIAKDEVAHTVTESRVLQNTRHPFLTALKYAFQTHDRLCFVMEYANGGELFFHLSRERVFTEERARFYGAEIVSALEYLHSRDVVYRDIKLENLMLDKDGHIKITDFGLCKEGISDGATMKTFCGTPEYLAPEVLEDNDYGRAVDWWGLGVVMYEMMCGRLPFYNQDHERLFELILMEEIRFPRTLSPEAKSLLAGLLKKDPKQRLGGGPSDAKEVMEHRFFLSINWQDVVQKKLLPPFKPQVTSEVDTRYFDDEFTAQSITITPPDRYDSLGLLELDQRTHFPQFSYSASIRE

Structure (SMILES)	inhibition [1] [%]	inhibition [2] [%]	inhibition [3] [%]	inhibition [4] [%]	inhibition [5] [%]	inhibition [6] [%]	inhibition [7] [%]	inhibition [8] [%]	inhibition [9] [%]	inhibition [10] [%]	inhibition [11] [%]	inhibition [12] [%]	inhibition [13] [%]	inhibition [14] [%]	inhibition [15] [%]	inhibition [16] [%]	inhibition [17] [%]	inhibition [18] [%]	inhibition [19] [%]	inhibition [20] [%]
c1ccc(Oc2ccc(Nc3ncc(-c4ccccc4)o3)cc2)cc1	0.05	0.39	0.18	0.15	-0.09	1.21	2.54	0.81	2.37	2	-0.31	1.06	0.44	3.62	0.98	3.6	1.31	3.78	0.11	-0.31
COc1cccc(-n2cnc3c(N/N=C/c4ccncc4)ncnc32)c1	-4.15	-3.41	-3.57	-4.73	-4.17	-3.32	2.45	8.28	1.71	5.64	1.59	3.69	0.38	0.7	-0.31	1.02	2.44	3.95	-0.32	1.15
O=C1Nc2ccc(I)cc2C1=Cc1cc(Br)c(O)c(Br)c1	1.14	0.96	1.72	1.1	1.78	0.85	4.84	17.8	12.1	15.5	6.44	3.97	-0.53	1.27	1.69	1.77	2.87	4.68	2.06	4.52
NS(=O)(=O)c1ccc(Nc2cc(-c3ccc(O)c(F)c3)n[nH]2)cc1	-3.05	-2.1	-3.37	-1.69	-3.06	-2.28	-2.35	-0.57	-9.14	-0.64	-0.79	0.17	0.18	0.15	-1.17	8.77	-0.21	8.93	-2.09	4.29
COC(=O)Nc1nc2ccc(Sc3ccc(NC(=O)Nc4cc(C(F)(F)F)ccc4F)cc3)cc2[nH]1	0.65	0.76	-0.16	-0.51	0.73	0.99	2.62	-0.1	-0.34	-6.83	0.78	0.4	-0.23	-1	1.97	2.08	0.7	0.37	78.2	7.6
COc1ccc(C2=C(N3CCc4ccccc43)C(=O)NC2=O)cc1	0.6	0.96	2.65	1.87	1.01	2.72	8.72	8.49	27.9	20.3	-0.56	-0.21	1.1	0.12	4.26	3.53	2.26	3.24	1.91	3.41
Nc1nccc(-c2c(-c3ccc(F)cc3)ncn2C2CCC(O)CC2)n1 (stereo not given)	-1.5	-1.14	-2.08	-1.44	-1.82	0.5	1.78	-1.92	-3.24	-1.89	-0.25	-0.81	0.88	0.56	-1.03	-0.24	-1.62	-0.73	-1.59	-1.84
